The results in this text go back to ChEMBL document CHEMBL3988442, “University of Dundee, Small-Polar-MMV Screening Library” (2021).

What all share (set-up): scale not given: direction of the effect not stated beside the values
For assay [1], the target named is Protein translocase subunit SecA (Escherichia coli (strain K12)) (UniProt P10408). Description: Assay to Identify E. coli SecA ATPase Inhibitors. It is filed as functional. Conditions: 30 µM.
In assay [2] the target is T1, Ubiquitin-activating enzyme e1, putative (Leishmania donovani (strain BPK282A1)) (UniProt E9BSI1).
T1 sequence (whole entry): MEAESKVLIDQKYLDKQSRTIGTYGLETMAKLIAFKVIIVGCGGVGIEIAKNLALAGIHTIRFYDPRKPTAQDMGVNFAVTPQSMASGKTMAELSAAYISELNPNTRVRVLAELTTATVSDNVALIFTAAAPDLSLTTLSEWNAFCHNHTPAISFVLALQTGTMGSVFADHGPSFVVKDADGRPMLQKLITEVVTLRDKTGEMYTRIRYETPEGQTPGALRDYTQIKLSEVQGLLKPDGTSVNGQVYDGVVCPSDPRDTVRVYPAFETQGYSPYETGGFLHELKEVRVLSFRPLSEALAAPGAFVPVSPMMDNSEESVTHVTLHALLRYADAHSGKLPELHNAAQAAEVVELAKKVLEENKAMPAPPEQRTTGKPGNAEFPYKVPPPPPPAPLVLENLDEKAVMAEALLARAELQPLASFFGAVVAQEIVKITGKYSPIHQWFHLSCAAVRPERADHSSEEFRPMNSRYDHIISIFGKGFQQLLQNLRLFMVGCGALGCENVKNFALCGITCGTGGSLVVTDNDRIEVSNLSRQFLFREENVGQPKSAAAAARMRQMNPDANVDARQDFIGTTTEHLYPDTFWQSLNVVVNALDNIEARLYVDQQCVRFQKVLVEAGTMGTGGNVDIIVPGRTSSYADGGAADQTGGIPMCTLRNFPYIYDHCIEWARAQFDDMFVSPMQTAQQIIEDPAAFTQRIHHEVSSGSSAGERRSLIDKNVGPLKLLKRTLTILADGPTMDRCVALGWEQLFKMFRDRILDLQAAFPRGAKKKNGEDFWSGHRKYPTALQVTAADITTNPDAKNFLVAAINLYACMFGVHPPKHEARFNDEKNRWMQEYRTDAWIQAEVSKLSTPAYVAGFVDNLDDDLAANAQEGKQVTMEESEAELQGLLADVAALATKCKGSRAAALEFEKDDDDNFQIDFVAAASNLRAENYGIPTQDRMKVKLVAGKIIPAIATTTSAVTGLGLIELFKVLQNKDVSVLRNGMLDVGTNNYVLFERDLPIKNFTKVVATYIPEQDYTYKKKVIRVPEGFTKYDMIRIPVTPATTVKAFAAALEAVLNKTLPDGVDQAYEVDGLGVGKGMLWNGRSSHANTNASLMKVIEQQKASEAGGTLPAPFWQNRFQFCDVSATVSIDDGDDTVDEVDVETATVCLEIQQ
The assay can be described thus: Leishmania donovani Ubiquitin Activating Enzyme (LdE1). It is filed as functional. Conditions: 30 µM.

Assay [3] addresses AMP-activated protein kinase, AMPK (Homo sapiens) (UniProt P54646+O43741+P54619+Q9UGJ0+Q9Y478+Q13131+Q9UGI9). Description: AMP-dependent Kinase enzyme assay. An in vitro enzyme assay that detects ADP turnover that is directly proportional to AMPK activity. This uses naive AMPK that is activated during the assay with MK-8722. It is filed as functional. Conditions: 30 µM.
Assay [4] deals with Sialic acid-binding Ig-like lectin 9 (Homo sapiens) (UniProt Q9Y336). The assay can be described thus: Hs-Siglec9 ALPHAscreen SOP 20170721. Conditions: 10 µM. In general terms: Bead proximity is the source of the signal in Alpha formats.
Sialic acid-binding Ig-like lectin 9 (Homo sapiens), sequence (Q9Y336 whole entry): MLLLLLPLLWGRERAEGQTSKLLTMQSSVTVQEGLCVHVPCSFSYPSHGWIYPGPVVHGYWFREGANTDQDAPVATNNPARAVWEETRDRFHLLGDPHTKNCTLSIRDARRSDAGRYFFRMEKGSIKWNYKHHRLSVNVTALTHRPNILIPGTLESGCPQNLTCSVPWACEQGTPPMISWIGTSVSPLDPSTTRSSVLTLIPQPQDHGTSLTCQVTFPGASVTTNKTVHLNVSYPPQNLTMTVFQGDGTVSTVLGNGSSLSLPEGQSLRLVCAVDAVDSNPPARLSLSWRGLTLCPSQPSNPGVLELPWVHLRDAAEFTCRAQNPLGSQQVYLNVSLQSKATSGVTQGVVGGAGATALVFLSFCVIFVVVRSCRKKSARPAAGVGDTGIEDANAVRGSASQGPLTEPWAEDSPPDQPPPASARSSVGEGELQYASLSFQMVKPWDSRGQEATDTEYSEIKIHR
A further assay deals with Trypanosoma cruzi. Description: Trypanosoma cruzi phosphomannomutase and mannose-1-phosphate guanylyltransferase assay. It is filed as functional. Conditions: 10 µM.
In assay [5] the target is T2, Arginase-2, mitochondrial (Homo sapiens) (UniProt P78540).
T2 sequence (whole entry): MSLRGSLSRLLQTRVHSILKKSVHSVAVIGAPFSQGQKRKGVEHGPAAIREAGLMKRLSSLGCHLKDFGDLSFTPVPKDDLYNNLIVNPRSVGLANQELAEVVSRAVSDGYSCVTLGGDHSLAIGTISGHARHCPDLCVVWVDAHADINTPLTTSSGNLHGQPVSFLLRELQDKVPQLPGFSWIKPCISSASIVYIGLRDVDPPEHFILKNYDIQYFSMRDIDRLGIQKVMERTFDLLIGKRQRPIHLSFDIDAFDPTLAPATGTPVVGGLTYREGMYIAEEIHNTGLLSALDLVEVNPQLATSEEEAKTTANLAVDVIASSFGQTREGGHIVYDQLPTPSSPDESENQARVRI
The assay can be described thus: in vitro enzyme assay to detect the production of urea directly proportional to the activity of Arginase II. Also: in the data most compounds retested in dose-response had high values. It is filed as functional. Conditions: 33.3 µM.

Assay [6] addresses T3, Proteasome subunit beta (Trypanosoma cruzi) (UniProt O96673).
T3 sequence (whole entry): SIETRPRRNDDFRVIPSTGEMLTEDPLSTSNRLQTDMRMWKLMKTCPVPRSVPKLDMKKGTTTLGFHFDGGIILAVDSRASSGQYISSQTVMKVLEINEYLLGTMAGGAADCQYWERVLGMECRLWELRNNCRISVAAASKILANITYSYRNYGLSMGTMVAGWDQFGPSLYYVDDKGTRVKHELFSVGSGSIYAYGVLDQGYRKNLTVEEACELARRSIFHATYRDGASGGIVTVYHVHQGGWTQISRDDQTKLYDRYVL
The assay can be described thus: Trypanosoma cruzi proteasome chymotrypsin-like activity (TcProtChymo) assay. Also: in the data most compounds retested in dose-response had high values. It is filed as functional. Conditions: 9.37 µM.

For another assay, the species on record is Homo sapiens. Description: To identify inhibition of the IFN signalling (Jak-Stat) pathway via expression of an eGFP reporter gene under the control of an IFN-stimulated response element (ISRE) containing MxA promoter. It is filed as functional. Conditions: 30 µM.
Assay [7] concerns the target T4, Tyrosyl-tRNA synthetase, putative (Trypanosoma cruzi (strain CL Brener)) (UniProt Q4DSP6).
T4 sequence (whole entry): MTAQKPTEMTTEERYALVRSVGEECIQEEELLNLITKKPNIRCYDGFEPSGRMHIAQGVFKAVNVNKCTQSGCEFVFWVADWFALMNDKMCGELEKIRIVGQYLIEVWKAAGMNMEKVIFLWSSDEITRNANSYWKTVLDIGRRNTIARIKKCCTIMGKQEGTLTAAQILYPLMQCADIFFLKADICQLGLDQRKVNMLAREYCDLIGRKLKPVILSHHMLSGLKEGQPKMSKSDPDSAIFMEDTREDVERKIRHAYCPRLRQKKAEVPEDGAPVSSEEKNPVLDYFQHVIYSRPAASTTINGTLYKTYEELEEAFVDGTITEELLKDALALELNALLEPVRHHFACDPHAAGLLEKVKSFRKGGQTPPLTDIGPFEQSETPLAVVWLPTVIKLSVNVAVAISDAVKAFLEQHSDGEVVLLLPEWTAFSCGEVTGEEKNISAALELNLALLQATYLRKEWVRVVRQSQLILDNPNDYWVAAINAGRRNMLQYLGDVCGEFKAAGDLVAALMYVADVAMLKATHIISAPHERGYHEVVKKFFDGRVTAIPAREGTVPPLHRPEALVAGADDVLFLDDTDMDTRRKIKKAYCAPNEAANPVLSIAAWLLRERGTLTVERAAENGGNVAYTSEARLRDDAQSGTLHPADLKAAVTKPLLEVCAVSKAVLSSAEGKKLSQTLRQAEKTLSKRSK
Description: Trypanosoma cruzi tyrosyl tRNA synthetase (TcYRS) _High Tyrosine SOP. Also: in the data most compounds retested in dose-response had high values. It is filed as functional. Conditions: 30 µM.

In assay [8] the target is T4, Tyrosyl-tRNA synthetase, putative (Trypanosoma cruzi (strain CL Brener)). Description: Trypanosoma cruzi tyrosyl tRNA synthetase (TcYRS) SOP. It is filed as functional. The settings on record: 30 µM.
Assay [9] concerns the target Chromo domain-containing protein 1 (Saccharomyces cerevisiae (strain ATCC 204508 / S288c) (Baker's yeast)) (UniProt P32657). The assay can be described thus: ScCHD-1 Enzyme Inhibition Assay. Also: in the data most compounds retested in dose-response had high values. The settings on record: 30 µM. It is filed as functional.

For some of these results: Measured potencies and affinities stand elsewhere.

Chromo domain-containing protein 1 (Saccharomyces cerevisiae (strain ATCC 204508 / S288c) (Baker's yeast)), sequence (P32657 whole entry, the tested form may be a part): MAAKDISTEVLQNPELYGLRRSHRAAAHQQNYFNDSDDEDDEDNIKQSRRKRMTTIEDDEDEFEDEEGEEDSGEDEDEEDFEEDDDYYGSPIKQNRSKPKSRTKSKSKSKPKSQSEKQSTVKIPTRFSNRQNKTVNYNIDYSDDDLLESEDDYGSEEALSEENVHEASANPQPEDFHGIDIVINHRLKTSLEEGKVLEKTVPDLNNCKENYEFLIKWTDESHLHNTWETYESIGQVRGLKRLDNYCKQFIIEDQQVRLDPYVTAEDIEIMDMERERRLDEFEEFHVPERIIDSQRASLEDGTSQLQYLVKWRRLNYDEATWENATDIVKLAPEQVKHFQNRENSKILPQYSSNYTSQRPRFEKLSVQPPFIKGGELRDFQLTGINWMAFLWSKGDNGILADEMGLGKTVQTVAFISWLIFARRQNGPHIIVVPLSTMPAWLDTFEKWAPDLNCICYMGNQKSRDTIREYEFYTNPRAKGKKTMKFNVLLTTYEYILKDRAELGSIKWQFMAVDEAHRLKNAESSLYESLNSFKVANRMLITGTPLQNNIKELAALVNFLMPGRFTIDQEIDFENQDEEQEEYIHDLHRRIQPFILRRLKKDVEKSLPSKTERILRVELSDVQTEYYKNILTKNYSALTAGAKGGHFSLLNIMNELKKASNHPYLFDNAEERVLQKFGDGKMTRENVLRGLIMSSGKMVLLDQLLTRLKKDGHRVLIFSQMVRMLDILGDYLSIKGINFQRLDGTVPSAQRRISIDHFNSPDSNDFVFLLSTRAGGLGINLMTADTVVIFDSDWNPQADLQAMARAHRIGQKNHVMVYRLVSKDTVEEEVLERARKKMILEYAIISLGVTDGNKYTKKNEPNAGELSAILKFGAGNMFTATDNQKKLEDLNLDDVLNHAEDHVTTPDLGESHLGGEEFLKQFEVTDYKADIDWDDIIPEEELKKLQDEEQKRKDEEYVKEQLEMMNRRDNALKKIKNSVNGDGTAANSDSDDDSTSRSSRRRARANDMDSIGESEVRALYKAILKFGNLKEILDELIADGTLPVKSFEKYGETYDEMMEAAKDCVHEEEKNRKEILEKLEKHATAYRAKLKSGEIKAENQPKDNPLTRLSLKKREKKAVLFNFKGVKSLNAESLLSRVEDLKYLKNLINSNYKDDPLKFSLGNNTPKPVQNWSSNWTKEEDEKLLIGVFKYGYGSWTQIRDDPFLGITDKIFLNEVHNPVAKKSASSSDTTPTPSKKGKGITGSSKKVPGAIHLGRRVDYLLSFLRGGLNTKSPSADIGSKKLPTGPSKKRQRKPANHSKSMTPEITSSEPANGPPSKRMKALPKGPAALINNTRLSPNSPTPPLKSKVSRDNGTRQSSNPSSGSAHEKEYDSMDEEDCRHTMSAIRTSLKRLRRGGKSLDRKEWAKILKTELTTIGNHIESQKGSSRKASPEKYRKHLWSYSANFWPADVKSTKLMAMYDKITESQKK
Protein translocase subunit SecA (Escherichia coli (strain K12)), sequence (P10408 whole entry): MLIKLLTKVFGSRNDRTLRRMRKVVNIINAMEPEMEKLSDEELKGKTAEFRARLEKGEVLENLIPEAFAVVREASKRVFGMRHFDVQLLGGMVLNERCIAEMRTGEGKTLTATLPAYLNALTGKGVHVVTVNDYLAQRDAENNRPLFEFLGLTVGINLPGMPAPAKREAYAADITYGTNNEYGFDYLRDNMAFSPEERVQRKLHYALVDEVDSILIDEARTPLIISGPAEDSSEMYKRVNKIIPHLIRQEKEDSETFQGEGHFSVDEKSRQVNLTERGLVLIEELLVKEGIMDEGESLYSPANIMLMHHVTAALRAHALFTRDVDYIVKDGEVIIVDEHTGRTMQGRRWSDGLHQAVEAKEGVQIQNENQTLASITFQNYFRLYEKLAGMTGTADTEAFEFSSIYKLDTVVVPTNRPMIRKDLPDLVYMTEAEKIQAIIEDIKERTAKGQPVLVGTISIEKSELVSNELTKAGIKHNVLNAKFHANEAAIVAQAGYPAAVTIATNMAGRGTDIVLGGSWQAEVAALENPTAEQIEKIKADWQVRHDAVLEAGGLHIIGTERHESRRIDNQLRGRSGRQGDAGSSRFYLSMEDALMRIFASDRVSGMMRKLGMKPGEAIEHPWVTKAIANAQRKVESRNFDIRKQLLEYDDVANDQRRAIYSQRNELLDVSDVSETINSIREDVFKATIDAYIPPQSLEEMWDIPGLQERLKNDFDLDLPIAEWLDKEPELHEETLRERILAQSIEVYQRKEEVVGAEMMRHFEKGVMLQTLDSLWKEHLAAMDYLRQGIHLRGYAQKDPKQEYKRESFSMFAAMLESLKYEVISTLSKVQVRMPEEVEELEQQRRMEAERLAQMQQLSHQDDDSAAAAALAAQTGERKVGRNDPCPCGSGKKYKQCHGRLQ

As for `N#Cc1ccc(OCCOc2ccccc2C(=O)N2CCOCC2)cc1`, the Percent Effect was -0.304% in [1]; 7.79% in assay [2]; -1.44% in assay [3]; 10.7% in assay [4]; 1.28% with Trypanosoma cruzi; -11% in assay [5]. Also, the Percent Effect is 12.8% in assay [6]; -19.7% in the assay filed under Homo sapiens; 4.3% in assay [7]; 13.6% in [8]; -2.37% in assay [9].

Turning to `COC(=O)c1sccc1S(=O)(=O)N1CCC(Oc2cccnn2)CC1`, the Percent Effect in [1] is -0.0971%; in assay [2] it was -5.48%; in assay [3], 16.5%; in assay [4] it was -5.94%; with Trypanosoma cruzi, -3.33%; in assay [5], 1.36%. In addition, the Percent Effect in assay [6] was 9.58%; in the assay filed under Homo sapiens it was 9.58%; in [7], -6.45%; in assay [8] it was 0%; in assay [9], -3.65%.

For `COc1cccc(N2CCN(CC(O)c3cc(C)ccc3C)CC2)c1` (stereo not drawn), the Percent Effect in assay [1] is -1.87%; in assay [2], 10.5%; in assay [3], -6.71%; in [4], -9.14%; with Trypanosoma cruzi, -8.67%; in [5], 2.37%. For the same compound, the Percent Effect in assay [6] was 18.5%; in the assay filed under Homo sapiens it was -5.38%; in assay [7], 7.45%; in [8], 7.79%; in [9] it was -5.09%.

In the case of `CNC(=O)[C@H]1C[C@@H]2CN(S(=O)(=O)c3ccccc3)C[C@@H]2N1C(C)=O`, the Percent Effect in assay [1] was -5.14%; in [2], 7.79%; in assay [3] it was 3.54%; in assay [4], 8.79%; in the assay with Trypanosoma cruzi, 8.95%; in assay [5], 1.38%. The Percent Effect is 8.32% in assay [6]; 18.1% in the assay filed under Homo sapiens; 5.38% in [7]; 11.1% in assay [8]; 1.18% in assay [9].

Consider `COc1c(CNC(c2ccc(F)cc2)c2nccn2C)c(C)nn1C` (stereo not drawn), for which the Percent Effect in [1] is -4.41%; in [2], 23.7%; in assay [3], -3.24%; in [4] it was -2.7%; in the assay with Trypanosoma cruzi, 10.9%; in [5] it was -0.383%. The Percent Effect was 13.4% in assay [6]; 10.1% in the assay listed under Homo sapiens; 9.31% in [7]; 29.3% in [8]; -12.6% in [9].

For `CC(C)CN1C[C@H]2CCN(Cc3cccnc3)CC[C@H]2S1(=O)=O`, the Percent Effect in assay [1] was -4.38%; in [2], 8.11%; in [3], 2.04%; in [4], -0.964%; with Trypanosoma cruzi, -2.05%; in assay [5] it was -5.41%. For the same compound, the Percent Effect is 16.2% in assay [6]; 21.9% in the assay listed under Homo sapiens; 1.08% in assay [7]; 5.13% in [8]; 1% in assay [9].

For `CC(C)c1noc(CCCC(=O)N2CCC(Cc3cccnc3)CC2)n1`, the Percent Effect is 1.54% in [1]; -2.53% in assay [2]; 1.06% in [3]; 8.41% in assay [4]; -6.14% in the assay on Trypanosoma cruzi; 4.18% in assay [5]. The Percent Effect was -2.05% in assay [6]; 16.4% in the assay filed under Homo sapiens; 0.493% in assay [7]; -3.8% in assay [8]; -3.44% in assay [9].

For `O=C(CC1CCCC1)NCCn1ccc(-c2ccccn2)n1`, the Percent Effect in assay [1] was -2.17%; in [2], 2.6%; in assay [3], 9.65%; in assay [4], 12%; in the assay on Trypanosoma cruzi, -3.85%; in assay [5], 0.645%. The Percent Effect was -2.09% in assay [6]; -8.59% in the assay listed under Homo sapiens; 2.12% in [7]; 6.41% in assay [8]; -2.03% in assay [9].
